Results as given in PubChem BioAssay AID743398 (Broad Institute, 2014).
The campaign covered roughly 300,000 compounds. About 3,600 (1.2%) were called active. This is one part of a sample in which actives are shown more often than they occur. No stated cut-off is given here; in the data, active means activation above about 30% (passing the limit was not always enough); inconclusive means no clear call, values can overlap the other calls. Where a SMILES comes first, the peptide text is derived from it. [ ]: non-standard residue; d: D form. The star is where a group is joined. PhAc = O=C(Cc1ccccc1)*

Assay: Wnt/beta-catenin pathway activators, primary screen, cell-based, plate reader, single point (AID 743398);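 further: 0% = neutral control wells and 100% = positive control wells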
Conditions: Wnt/beta-catenin reporter cell assay, activator, at 9.35 µM, hits give high values

activation, active:
O=C(c1ccc(F)cc1)n1c(=S)nc2ccccn21 55.5%, COc1cccc(OCc2cc(C(=O)N3CCN(C(=O)c4ccco4)CC3)no2)c1 31.4%, CCC(=O)Nc1sc(C(=O)Nc2ccccc2)c(C)c1C(=O)OC 68.1%, COc1ccc2c(c1)O/C(=C\c1ccccc1O)C2=O 39.8%, Cc1csc(NC(=O)c2ccc(C)s2)n1 43.1%, Cc1ccc(-n2c(C)cc(/C=C(\C#N)C(=O)NCC3CCCO3)c2C)cc1 (stereo not given) 38.2%, C=CCc1c(C)nc2cc(-c3ccccc3)[nH]n2c1=O 45.5%, CCOC(=O)N1CCC(Nc2c(NCCCN3CCN(c4ccc(OC)cc4)CC3)c(=O)c2=O)CC1 33.6%, CN=c1scc(-c2cc(OC)ccc2OC)n1/N=C/c1c(C)[nH]c2ccccc12 68.5%, COC(=O)c1ccc(SCc2ccccc2)nc1 51.6%, COc1ccc(-c2cc3ncccc3cn2)cc1 50.1%, COc1ccc(C2Nc3ccccc3C(=O)N2c2ccc(Cl)cc2)cc1Cn1cc([N+](=O)[O-])cn1 (stereo not given) 63.8%, Fc1ccccc1-c1cc2cc3c(cc2cn1)OCO3 40.7%, O=C(/C=C/c1ccc(N2CCOCC2)cc1)c1ccccc1 38.7%, O=C(COc1ccc(/C=N/NC(=O)c2ccc(O)cc2)cc1)Nc1ccc([N+](=O)[O-])cc1 46.5%, C=CCc1cccc2cc(C(=O)Nc3ccc(NC(C)=O)cc3)c(=O)oc12 39.5%, Clc1cccc(Cl)c1Cn1nnc(-c2cccs2)n1 32.4%

activation, inactive:
COc1cccc(CC(=O)N2CCN(C(=O)C(=O)c3cccc(C(F)(F)F)c3)CC2)c1 -3.95%, O=C(N[C@H](Cc1ccccc1)C(=O)N1CCCN(Cc2cccs2)CC1)[C@H]1O[C@@H](n2ccc(=O)[nH]c2=O)[C@H](O)[C@@H]1O 2.26%, Oc1cccc2cc(-c3ccncc3)cnc12 4.6%, CC1CCCN(c2cccc3c2S(=O)(=O)N(Cc2ccc(F)cc2)[C@@H](C)[C@H](c2ccccc2)O3)C1 (stereo not given in full) -2.02%, Cc1csc(NC(=O)C2=COCCO2)n1 5.46%, COc1ccc(CC(=O)Nc2nc(-c3ccc(F)c(F)c3)cs2)cc1OC -5.88%, COc1ccc(CCC(=O)c2ccc(OC)cc2)cc1 5.92%, O=[N+]([O-])c1ccc(CN2CC(N3CCC(c4ccccc4)CC3)CS2(=O)=O)cc1 (stereo not given) -1.72%, CCN(CC)CCN(C)C(c1ccnc2ccccc12)c1nnnn1-c1ccc2c(c1)OCCO2 (stereo not given) -2.38%, COC(=O)c1ccc(OC(=O)c2cnccn2)cc1 -1.23%, CCCOc1ccc(F)cc1-c1cc(C(=O)Nc2ccc(F)cc2)[nH]n1 -2.71%, O=C(CN1CCN(S(=O)(=O)/C=C/c2ccccc2)CC1)Nc1ccc(N2CCOCC2)cc1 -0.917%, O=C(/C=C/c1ccc(F)cc1)NCCNC(=O)/C=C/c1ccc(F)cc1 -1.4%, Cc1cc(Cl)ccc1C(=O)C1CCCN(C(=O)c2ccc3c(c2)OCO3)C1 (stereo not given) -2.01%, COc1cccc(-c2nc3nc(C)cc(C)n3c2NC2CCCCC2)c1 5.8%, O=C(COc1ccc(Br)cc1F)NCC1(N2CCCCC2)CCCCC1 -3.51%, O=S1(=O)c2c(cccc2N2CCCC2)O[C@H](COCc2ccccc2)CN1C1CC1 -2.59%, O=C(NC1CCCCC1)c1cc(C2CC2)on1 24.8%, Cc1cc2c(cc1C)N1C(=O)c3cc4ccccc4cc3NC(=O)C1C(=O)N2 (stereo not given) -1.58%, Cc1noc(C)c1C(=O)Nc1ccccn1 -1.19%, O=C(O)CCCCc1nc2ccccc2s1 -1.61%, CCCc1cc(C(=O)Nc2ccc(C(=O)OC)cc2)cs1 0.573%, CCOc1cc(/C=C2\C(=N)N3N=C(C)SC3=NC2=O)ccc1OCCOc1ccccc1 0.097%, CC1(Oc2cccc(F)c2)CCN(Cc2ccccc2OC(F)F)C1 (stereo not given) 0.111%, O=C(N/N=C/c1ccc(O)cc1)/C(=C/c1ccc([N+](=O)[O-])cc1)NC(=O)c1ccccc1 0.356%, O=C(c1cc(COc2cccc(C(F)(F)F)c2)on1)N1CCSCC1 1.55%, Cc1cc(/C=C2/SC(=O)N(CC(=O)N3CCCC3)C2=O)c(C)n1C -1.52%, CCCCc1c(-c2ccc(Br)cc2)ncn1CCc1ccccc1OC -12.1%, O=C(NCc1ccccc1Cl)c1csc([C@@H]2O[C@H](CO)[C@@H](O)[C@H]2O)n1 -2.52%, O=C(NC1CCCCCCC1)c1cccs1 9.38%, O=C(NNc1ncnc2c1cnn2-c1ccccc1)c1ccco1 0.184%, COc1cccc(NC(=O)CN(C)C(=O)CSC(=S)N2CCCC2)c1 0.702%, CCOC(=O)c1c(NC(=S)SC)sc(C(=O)N2CCc3ccccc3C2)c1C -0.956%, COc1ccc(/C=N/NS(=O)(=O)c2ccc(NC(C)=O)cc2)cc1 0.428%, COc1ccc(-c2cnc3c(c2)C(=O)N([C@H](C)CO)C[C@@H](C)[C@H](CN(C)Cc2ccccc2)O3)cc1 -0.613%, COc1ccccc1-c1cc2nc(NCc3cccc(Cl)c3)ccn2n1 -1.89%, COc1ccc(C2=CN(Cc3ccccc3)C(c3ccc(OC)cc3)CC2=O)cc1 (stereo not given) -3.3%, COc1ccc2oc(-c3cccc(NC(=O)CSc4ccc(Cl)cc4)c3)nc2c1 22.7%, CC1CCCCC1NC(=O)Cn1c(=O)cnc2ccccc21 (stereo not given) -3.58%, Cn1c(=O)c2cc(NC(=O)NCCc3cccs3)ccc2n1Cc1cccc(C(F)(F)F)c1 -1.78%, CC1(C)OC(=O)C2=C(CC(CCc3ccccc3)OC2c2ccc(Cl)cc2)O1 (stereo not given) -2.32%, COC(=O)[C@H]1C[C@H](OC(=O)NCc2ccccc2)[C@@]2(O)CN(S(=O)(=O)c3ccc(C)cc3)CC2[C@H]1C(=O)OC (stereo not given in full) 0.0463%, Cc1cnc(NC(=O)c2ccc(Cl)nc2)s1 29%, Cc1ccc(NC(=O)CN(C)CC(=O)Nc2cccc(F)c2)cc1[N+](=O)[O-] -4.16%, COc1ccc(Sc2ccc(NC(=O)c3cccc(Cl)c3)cc2C#N)cc1 -0.516%, c1ccc(C(=NNc2nc3ccccc3s2)c2ccccn2)cc1 5.23%, O=C(O)c1ccccc1CSc1nc2ccccc2s1 2.11%, CC(C)C[C@@H](NC(=O)[C@H]1CCCN1C(=O)Cc1ccccc1)C(N)=O (PhAc-[dP]-[dL]-NH2) 0.192%, C[C@H]([C@@H](O)[C@@H](O)[C@@H](C)C(C)(C)C)[C@H]1CC[C@H]2C3CC[C@H]4C[C@H](OS(=O)(=O)O)[C@@H](OS(=O)(=O)O)C[C@]4(C)[C@H]3CC[C@]12C (stereo not given in full) -0.623%, C[C@@H]1Cn2cnc(C(=O)Nc3ccc(CNC(=O)OC(C)(C)C)cc3)c2C(=O)N1 -0.752%, COc1ccc(Cc2nc3ccc(C(=O)NCC4CCOCC4)cc3o2)cc1OC 7.09%, COC(=O)[C@]12CCCCC=C1N(Cc1ccc(Cl)cc1Cl)C(=O)[C@H](CC(=O)NCc1cccc3ccccc13)C2 -3.47%, COC(=O)[C@]12C[C@H](CC(=O)NCc3ccc(OC)c(OC)c3)C(=O)N(Cc3ccccc3)C1=C[C@H](C(C)C)O[C@@H]2C1CC1 -0.346%, CC(=O)c1ccc2c(c1)OCCOCCOc1ccc(C(C)=O)cc1OCCOCCO2 1.05%, CC(C)(C)CC(=O)Nc1nc(C(N)Cc2ccc(C(F)(F)F)cc2)cs1 (stereo not given) -3.02%, O=C(CNC(=O)c1ccc(F)cc1)c1ccccc1 12.3%, Cc1nc(C)c(-c2csc(NCCc3ccccc3)n2)s1 10.9%, OCCC#Cc1ccc(N2C(c3ccsc3)=Cc3ccc(F)cc3C2c2c[nH]c3ccccc23)cc1 (stereo not given) -4.42%, Cc1[nH]c2ccccc2c1CC(=O)Nc1ccc(Nc2cccnc2)c(-c2cccc(Cl)c2)c1 -2.14%, O=C(NCCS(=O)(=O)NCc1ccc(Cl)cc1)c1ccccc1 -1.51%, c1ccc(CNCc2ccc(CNCc3ccccc3)cc2)cc1 0.235%, Cc1ccc(-c2nc3c(Cl)cc(C(F)(F)F)cn3c2Cc2cccc(Cl)c2)cc1 -3.09%, O=C(NCc1cccnc1)c1cccc(-c2cc3ccccc3oc2=O)c1 -9.13%, O=C(NCC(=O)N1CCCCCCC1)c1ccccc1Cl 12.1%, CN1C(=O)C2CC(O)C(SC3CC4C(=O)N(C)C(=O)C4CC3O)CC2C1=O (stereo not given) -1.16%, O=C(CCc1ccc(O)cc1)NN=Cc1cc(Br)ccc1O -2.84%, Nc1nc2c(ncn2[C@@H]2O[C@H](C(=O)N[C@H](Cc3ccccc3)C(=O)NCC3CCCCC3)[C@@H](O)[C@H]2O)c(=O)[nH]1 -6.28%, COc1ccccc1C(=O)N1O[C@]23C=C[C@]14C[C@@H](O)CC[C@]4(C)C2CC[C@]1(C)[C@@H]([C@H](C)/C=C/[C@H](C)C(C)C)CC[C@H]13 (stereo not given in full) -2.64%, COc1ccccc1C1/C(=C(/O)c2ccc(OC(C)C)cc2)C(=O)C(=O)N1c1cc(C)on1 (stereo not given) -12%, C=CCOc1ccc(/C=C2/C(=O)ON=C2C)cc1OCC -0.78%, COC(=O)c1ccc(CSc2ccc(S(=O)(=O)N3CCCCC3)cn2)cc1 -0.89%, Cc1sc2ncnc(N3CCC(C(=O)NNC(=O)c4ccc(F)cc4)CC3)c2c1C 3.2%, CCCCCCN1CCN(C2CN(Cc3cn(Cc4ccc(F)cc4)nn3)S(=O)(=O)C2)CC1 (stereo not given) -5.62%
